“And” between values parts separate entries of the source, which are not always exact repeats. Identical values can stand only once. Inconclusive results are not listed. Where a call stands in place of a potency, no number is given. The source made the active and inactive calls. Unless noted, calls come from the whole dose curve; as a rule, active = well fitted curve in the direction sought with a large enough effect; inconclusive = small, poorly fitted or top-dose-only effect, or another doubt; inactive = no such curve, though single readings can be large; an effect the other way counts as inactive or inconclusive.
Experiments:
[1] = Primary qHTS for small molecule stabilizers of the endoplasmic reticulum resident proteome: Secreted ER Calcium Modulated Protein (SERCaMP) assay (AID 1508630)
In short: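 The SH-SY5Y reporter protocol was run at 3 concentrations up to 38.3 uM (primary) or 11 concentrations (follow-up): 16 h compound, 100 nM thapsigargin for 4 h, then extracellular luciferase luminescence.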

[2] = biological target: Calcium and integrin-binding protein 1 (Homo sapiens) (UniProt Q99828); assay: Primary qHTS for Identification of Calcium Integrin Binding Protein 1 (CIB1) Competitor (AID 1508620);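 note: GST tagged CIB1 binding a fluorescein labelled alphaIIb integrin peptide tracer; top concentration of the series differs between compounds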
In short: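 Fluorescence polarization competition: CIB1-GST (1 uM final) preincubated with compound 15 min at room temperature, then FITC-labeled alphaIIb peptide (100 nM final) added for another 15 min. Polarization read at Ex 480/Em 540.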

[3] = Primary qHTS for inhibitors of nuclear receptor binding SET domain protein 2 (NSD2) in an isogenic RCH-ACV NSD2 p.E1099K mutant (9B) (AID 1645876); note: nearly all actives have a fitted effect of over 70% in size; note: potency is the fitted concentration of half-maximal effect
[4] = Primary qHTS for inhibitors of nuclear receptor binding SET domain protein 2 (NSD2) in an RCH-ACV wild type WT cells (2C) (AID 1645877); note: nearly all actives have a fitted effect of over 70% in size; note: potency is the fitted concentration of half-maximal effect
[5] = biological target: Cytochrome P450 2D6 (Homo sapiens) (UniProt P10635); assay: Cytochrome P450 family 2 subfamily D member 6 (CYP2D6) small molecule antagonists: luciferase biochemical (cell-free) qHTS assay (AID 1645840; active = well fitted curve in the direction sought with a large enough effect in the repeat runs; an effect the other way counts as inactive or inconclusive; note: nearly all actives have a fitted effect of over 55% in size; note: potency is the fitted concentration of half-maximal effect)
In short: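 P450-Glo CYP2D6 system: proluciferin substrate converted by enzyme to luciferin, read by luminescence proportional to activity. Enzyme-substrate mix with compound 10 min at room temperature, then NADPH regeneration 1 h before detection reagent.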

[6] = biological target: Cytochrome P450 2C9 (Homo sapiens) (UniProt P11712); assay: Cytochrome P450 family 2 subfamily C member 9 (CYP2C9) small molecule antagonists: luciferase biochemical (cell-free) qHTS assay (AID 1645842; active = well fitted curve in the direction sought with a large enough effect in the repeat runs; an effect the other way counts as inactive or inconclusive; note: nearly all actives have a fitted effect of over 55% in size; note: potency is the fitted concentration of half-maximal effect)
In short: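 P450-Glo CYP2C9 system: proluciferin substrate with enzyme in mix containing 0.4% BSA, 10 min at room temperature, then NADPH regeneration solution added and incubated 1 h at 37C. Detection reagent stopped reaction; luminescence read after 20 min as RLU.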

[7] = Counterscreen qHTS for small molecule stabilizers of the endoplasmic reticulum resident proteome: GLuc-NoTag assay (AID 1508627); note: potency is the fitted concentration of half-maximal effect
In short: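 Secreted GLuc lacking the SERCaMP modification is measured in SH-SY5Y cells exposed to compound for 19 h and then to thapsigargin (100 nM, 4 h) to deplete ER calcium; hits retested at 11 concentrations, up to 76.6 uM.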

[8] = Confirmatory qHTS for small molecule stabilizers of the endoplasmic reticulum resident proteome: Secreted ER Calcium Modulated Protein (SERCaMP) assay (AID 1508628); note: series mostly up to about 76 µM; nearly all actives have a fitted effect of over 40% in size
In short: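 GLuc-SERCaMP-expressing SH-SY5Y cells, pretreated 16 h with compound, are challenged with thapsigargin to empty ER calcium stores; after 4 h, coelenterazine is added directly to the medium and luminescence is imaged.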

[9] = A High-Content qHTS Against Drug Library for the Identification of Small Molecules that Inhibit DYT1 Early Onset Primary Dystonia-Associated Cell Pathology (AID 1645839; calls by dose curve; note: potency is the fitted concentration of half-maximal effect)
In short: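 Induced EGFP-delE TorsinA cells are imaged after 48 h of compound treatment. Punctate fusion-protein distribution gives the %pathology value, while nuclei counts flag toxicity. Wild-type EGFP-hTOR1A cells define the normal pattern.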

Papain (Carica papaya) = Papain (Carica papaya) (UniProt P00784); assay: Primary qHTS assay for inhibitors of the protease papain (AID 1645873);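 note: papain turnover of Z-FR-AMC read as the AMC fluorescence gain over 10 min; series mostly up to about 50 µM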
[10] = biological target: N-terminal Xaa-Pro-Lys N-methyltransferase 1 (Homo sapiens) (UniProt Q9BV86); assay: Confirmatory qHTS for Inhibitors of N-terminal methyltransferase 1 (NTMT1): MTaseGlo Assay (AID 1645874); note: nearly all actives have a fitted effect of over 65% in size; note: potency is the fitted concentration of half-maximal effect
In short: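 Room-temperature NTMT1 reaction, 30 min, with 100 uM SAM and 1 uM SPKRIA substrate; enzyme 125 nM. Read-out: MTase-Glo luminescence, normalized to no-enzyme and DMSO controls.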

[11] = biological target: Rap guanine nucleotide exchange factor 3 (Homo sapiens) (UniProt O95398); assay: Confirmatory qHTS for antagonist of cAMP-regulated guanine nucleotide exchange factor 3 (EPAC1) (AID 1645880); details: EPAC1 Rap1B-BODIPY-GDP exchange, fluorescence; note: potency is the fitted concentration of half-maximal effect; nearly all actives have a fitted effect of over 55% in size
In short: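 Released BODIPY-GDP fluoresces less than Rap1-bound BODIPY-GDP; the signal is followed at 480/540 nm at 5-min intervals over 30 min, after 5 min at room temperature. Reactions contain 100 nM EPAC1, 250 nM RAP1B-BODIPY-GDP and 50 uM GDP; results are normalized to ATA and DMSO.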

[12] = biological target: Rap guanine nucleotide exchange factor 3 (Homo sapiens) (UniProt O95398); assay: Confirmatory qHTS for agonist of cAMP-regulated guanine nucleotide exchange factor 3 (EPAC1) (AID 1645881);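 note: EPAC1 catalysed release of BODIPY-GDP from Rap1B seen as fluorescence loss; nearly all actives have a fitted effect of over 75% in size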
[13] = biological target: Rap guanine nucleotide exchange factor 4 (Homo sapiens) (UniProt Q8WZA2); assay: Confirmatory qHTS for agonist of cAMP-regulated guanine nucleotide exchange factor 4 (EPAC2) (AID 1645884);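 note: nucleotide exchange releases bodipy-GDP from Rap1 and this lowers its fluorescence; nearly all actives have a fitted effect of over 65% in size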
[14] = biological target: Rap guanine nucleotide exchange factor 4 (Homo sapiens) (UniProt Q8WZA2); assay: Confirmatory qHTS for antagonist of cAMP-regulated guanine nucleotide exchange factor 4 (EPAC2) (AID 1645885); details: EPAC2 Rap1B-BODIPY-GDP exchange fluorescence, biochemical; note: potency is the fitted concentration of half-maximal effect; nearly all actives have a fitted effect of over 25% in size

Chain of Rap guanine nucleotide exchange factor 3 (Homo sapiens) (O95398 whole entry, looked up): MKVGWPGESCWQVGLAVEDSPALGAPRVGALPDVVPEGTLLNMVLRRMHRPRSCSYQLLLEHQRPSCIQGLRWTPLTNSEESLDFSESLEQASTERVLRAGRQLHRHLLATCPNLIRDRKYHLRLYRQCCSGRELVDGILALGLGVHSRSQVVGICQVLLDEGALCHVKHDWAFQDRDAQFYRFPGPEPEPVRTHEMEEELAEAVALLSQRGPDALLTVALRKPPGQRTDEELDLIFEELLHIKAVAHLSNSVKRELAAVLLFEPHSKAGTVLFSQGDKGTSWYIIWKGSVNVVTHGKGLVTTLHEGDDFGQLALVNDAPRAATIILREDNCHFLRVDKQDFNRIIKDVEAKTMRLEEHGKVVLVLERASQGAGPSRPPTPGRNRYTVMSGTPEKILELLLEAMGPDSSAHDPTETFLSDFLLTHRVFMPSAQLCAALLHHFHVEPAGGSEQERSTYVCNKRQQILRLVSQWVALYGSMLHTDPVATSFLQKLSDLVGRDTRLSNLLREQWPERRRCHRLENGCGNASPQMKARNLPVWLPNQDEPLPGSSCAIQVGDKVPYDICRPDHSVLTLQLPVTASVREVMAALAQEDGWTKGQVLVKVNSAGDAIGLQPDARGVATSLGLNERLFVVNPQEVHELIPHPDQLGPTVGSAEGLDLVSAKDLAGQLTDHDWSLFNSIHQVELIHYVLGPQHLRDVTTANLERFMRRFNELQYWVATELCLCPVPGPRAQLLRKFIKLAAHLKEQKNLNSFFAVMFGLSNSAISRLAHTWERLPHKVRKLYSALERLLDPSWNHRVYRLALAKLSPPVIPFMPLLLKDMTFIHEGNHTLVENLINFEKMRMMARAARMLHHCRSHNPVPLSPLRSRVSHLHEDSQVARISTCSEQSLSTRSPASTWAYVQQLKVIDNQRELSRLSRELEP
Chain of Calcium and integrin-binding protein 1 (Homo sapiens) (Q99828 whole entry, looked up): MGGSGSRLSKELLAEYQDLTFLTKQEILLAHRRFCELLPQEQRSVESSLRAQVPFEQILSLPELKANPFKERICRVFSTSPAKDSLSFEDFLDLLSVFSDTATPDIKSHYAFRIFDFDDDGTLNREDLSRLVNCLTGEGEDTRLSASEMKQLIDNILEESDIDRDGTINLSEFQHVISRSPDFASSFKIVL
Chain of Cytochrome P450 2C9 (Homo sapiens) (P11712 whole entry, looked up): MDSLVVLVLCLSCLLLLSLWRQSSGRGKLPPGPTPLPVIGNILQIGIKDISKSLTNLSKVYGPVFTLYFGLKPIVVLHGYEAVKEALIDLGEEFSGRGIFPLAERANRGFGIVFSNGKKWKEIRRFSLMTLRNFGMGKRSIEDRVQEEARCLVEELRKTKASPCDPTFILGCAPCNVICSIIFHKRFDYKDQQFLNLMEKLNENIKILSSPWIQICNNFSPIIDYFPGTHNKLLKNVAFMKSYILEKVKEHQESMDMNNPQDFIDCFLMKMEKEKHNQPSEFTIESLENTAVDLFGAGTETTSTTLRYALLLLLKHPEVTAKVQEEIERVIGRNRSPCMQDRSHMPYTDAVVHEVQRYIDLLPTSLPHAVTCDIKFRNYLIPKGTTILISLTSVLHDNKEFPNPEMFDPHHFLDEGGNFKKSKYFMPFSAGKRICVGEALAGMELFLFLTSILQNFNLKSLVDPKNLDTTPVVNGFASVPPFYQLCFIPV
Chain of Rap guanine nucleotide exchange factor 4 (Homo sapiens) (Q8WZA2 whole entry, looked up): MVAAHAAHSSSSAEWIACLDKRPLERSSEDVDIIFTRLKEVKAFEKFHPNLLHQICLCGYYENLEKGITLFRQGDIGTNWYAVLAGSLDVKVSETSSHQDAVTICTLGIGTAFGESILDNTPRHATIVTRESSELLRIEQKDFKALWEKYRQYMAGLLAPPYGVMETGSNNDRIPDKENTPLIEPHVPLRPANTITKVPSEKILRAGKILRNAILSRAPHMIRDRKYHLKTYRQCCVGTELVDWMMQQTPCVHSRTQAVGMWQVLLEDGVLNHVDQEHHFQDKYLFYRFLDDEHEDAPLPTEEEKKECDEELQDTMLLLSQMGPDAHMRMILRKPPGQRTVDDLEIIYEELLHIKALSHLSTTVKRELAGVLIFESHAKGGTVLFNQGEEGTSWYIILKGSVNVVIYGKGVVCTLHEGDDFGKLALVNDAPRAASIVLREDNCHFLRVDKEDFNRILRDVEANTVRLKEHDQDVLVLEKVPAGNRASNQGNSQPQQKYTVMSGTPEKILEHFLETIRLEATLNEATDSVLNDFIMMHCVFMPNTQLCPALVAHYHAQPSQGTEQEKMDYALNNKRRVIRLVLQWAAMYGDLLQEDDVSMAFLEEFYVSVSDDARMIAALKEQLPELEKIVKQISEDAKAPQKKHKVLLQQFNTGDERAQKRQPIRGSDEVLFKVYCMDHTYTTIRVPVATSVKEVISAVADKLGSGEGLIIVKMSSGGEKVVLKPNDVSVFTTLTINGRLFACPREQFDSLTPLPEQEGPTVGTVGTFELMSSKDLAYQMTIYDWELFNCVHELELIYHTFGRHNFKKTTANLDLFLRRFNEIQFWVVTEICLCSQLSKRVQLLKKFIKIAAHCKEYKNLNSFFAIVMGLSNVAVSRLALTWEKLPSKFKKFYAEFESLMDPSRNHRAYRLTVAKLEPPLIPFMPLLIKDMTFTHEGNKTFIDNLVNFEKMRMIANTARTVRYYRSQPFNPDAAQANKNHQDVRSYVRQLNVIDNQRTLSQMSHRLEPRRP
Chain of Cytochrome P450 2D6 (Homo sapiens) (P10635 whole entry, looked up): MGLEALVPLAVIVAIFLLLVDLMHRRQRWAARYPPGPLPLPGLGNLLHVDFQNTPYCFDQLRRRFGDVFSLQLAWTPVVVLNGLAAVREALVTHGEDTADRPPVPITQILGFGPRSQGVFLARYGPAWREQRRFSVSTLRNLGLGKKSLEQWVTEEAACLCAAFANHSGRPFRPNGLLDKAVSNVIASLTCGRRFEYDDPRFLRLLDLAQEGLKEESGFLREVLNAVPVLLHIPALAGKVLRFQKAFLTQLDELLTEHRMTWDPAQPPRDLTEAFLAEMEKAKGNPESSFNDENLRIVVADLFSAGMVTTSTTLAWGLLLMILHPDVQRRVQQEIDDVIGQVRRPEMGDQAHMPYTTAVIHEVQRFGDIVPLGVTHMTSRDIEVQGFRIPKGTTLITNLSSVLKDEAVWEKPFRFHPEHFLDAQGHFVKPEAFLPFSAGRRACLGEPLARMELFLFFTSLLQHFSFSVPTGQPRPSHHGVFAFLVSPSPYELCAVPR
Chain of N-terminal Xaa-Pro-Lys N-methyltransferase 1 (Homo sapiens) (Q9BV86 whole entry, looked up): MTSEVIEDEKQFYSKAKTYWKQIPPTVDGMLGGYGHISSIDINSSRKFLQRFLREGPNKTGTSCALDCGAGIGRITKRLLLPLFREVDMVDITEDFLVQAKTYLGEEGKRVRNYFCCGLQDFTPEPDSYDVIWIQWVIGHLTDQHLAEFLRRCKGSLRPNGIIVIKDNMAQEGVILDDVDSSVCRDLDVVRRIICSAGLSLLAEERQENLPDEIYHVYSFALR
Chain of Papain (Carica papaya) (P00784 whole entry, looked up): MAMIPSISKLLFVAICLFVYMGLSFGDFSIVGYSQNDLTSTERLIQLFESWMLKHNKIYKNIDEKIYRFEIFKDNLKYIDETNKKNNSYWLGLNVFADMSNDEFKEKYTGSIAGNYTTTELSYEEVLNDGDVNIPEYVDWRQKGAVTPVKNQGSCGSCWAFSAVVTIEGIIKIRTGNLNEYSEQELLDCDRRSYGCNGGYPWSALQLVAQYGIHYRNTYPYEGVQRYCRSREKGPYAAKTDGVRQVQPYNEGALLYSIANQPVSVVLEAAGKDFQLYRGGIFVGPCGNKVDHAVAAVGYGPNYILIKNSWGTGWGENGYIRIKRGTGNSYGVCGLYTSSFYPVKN

C[C@H]1C[C@@H]2[C@@H]([C@@H](O)C[C@@]3(C)[C@H]2CC[C@]3(O)C(=O)CO)[C@@]2(C)C=CC(=O)C=C12
Potency [1]: inactive

CN(C)CCCN=c1c2ccccc2n(C)c2[nH]c(=O)n(C)c(=O)c12
outcome [2]: inactive | Potency [3]: 13.2 µM (active) | Potency [4]: 11.8 µM (active)

O=C(NC1CCNCC1)c1[nH]ncc1NC(=O)c1c(Cl)cccc1Cl
outcome [2]: inactive | Potency [3]: 0.662 µM (active) | Potency [4]: 0.59 µM (active)

COc1ccc(-n2nc(C(N)=O)c3c2C(=O)N(c2ccc(N4CCCCC4=O)cc2)CC3)cc1
Potency [1]: inactive | Potency [5]: inactive | Potency [6]: inactive | Potency [3]: inactive

CC1(C)O[C@@H]2C[C@@H]3[C@H]4C[C@@H](F)C5=CC(=O)C=C[C@]5(C)[C@@]4(F)[C@@H](O)C[C@]3(C)[C@]2(C(=O)CO)O1
Potency [1]: inactive

NCC(=O)Nc1ccc(-n2nc(C(F)(F)F)cc2-c2ccc3c(ccc4ccccc43)c2)cc1
Potency [1]: inactive | Potency [5]: 15.1 µM (active) | Potency [6]: 4.77 µM (active) | Potency [3]: 1.15 µM (active) and 1.48 µM (active) | Potency [4]: 4.09 µM (active) and 2.09 µM (active)

O=C(O)CO.[NH2-].[NH2-].[Pt+2]
Potency [1]: inactive

O=C(O)Cn1nnc(-c2cc(N3CCC(Oc4cc(F)ccc4Br)CC3)no2)n1
Potency [1]: inactive | Potency [5]: inactive | Potency [6]: 13.5 µM (active) | Potency [3]: inactive

Cc1cn(-c2cc(NC(=O)c3ccc(C)c(Nc4nccc(-c5cccnc5)n4)c3)cc(C(F)(F)F)c2)cn1
outcome [2]: inactive | Potency [3]: 8.2 µM (active) and 11.8 µM (active) | Potency [4]: 5.8 µM (active) and 2.35 µM (active)

O=C(C=Cc1c(C(=O)O)[nH]c2cc(Cl)cc(Cl)c12)Nc1ccccc1
Potency [1]: inactive

CC(=O)Nc1nc(C)c(-c2ccc(Cl)c(S(=O)(=O)NCCO)c2)s1
outcome [2]: inactive | Potency [3]: 1.32 µM (active) | Potency [4]: 1.32 µM (active)

O=C(O)CCCc1c[nH]c2ccccc12
outcome [2]: inactive | Potency [3]: inactive | Potency [4]: inactive

CS(=O)(=O)N1CCN(Cc2cc3nc(-c4cccc5[nH]ncc45)nc(N4CCOCC4)c3s2)CC1
Potency [1]: inactive

COc1cc(C(C)C)c2c(c1)S(=O)(=O)N(COc1cc(=O)n3cccc(OCCN4CCCCC4)c3n1)C2=O
Potency [7]: 39.8 µM (active) | outcome [8]: inactive | Potency [1]: inactive | Potency [3]: 14.8 µM (active) | Potency [4]: 10.5 µM (active)

O=C(CCCCCCC(=O)Nc1ccc([C@H]2O[C@@H](CSc3nc(-c4ccccc4)c(-c4ccccc4)o3)C[C@@H](c3ccc(CO)cc3)O2)cc1)NO
outcome [2]: inactive | Potency [3]: 2.58 µM (active) and 4.28 µM (active) | Potency [4]: 2.58 µM (active) and 4.28 µM (active)

Cc1cc(Nc2cc(N3CCN(C)CC3)nc(C=Cc3ccccc3)n2)n[nH]1
Potency [1]: inactive

c1ccc2c(CCNc3ccc(Nc4ccncc4)cc3)c[nH]c2c1
Potency [1]: inactive | Potency [5]: 0.477 µM (active) | Potency [6]: 2.68 µM (active) | Potency [3]: 728 nM (active) and 332 nM (active) | Potency [4]: 578 nM (active) and 296 nM (active)

COC(=O)C1=C(C)NC(C)=C(C(=O)OCCN2CCN(C(c3ccccc3)c3ccccc3)CC2)C1c1cccc([N+](=O)[O-])c1 (stereo not drawn)
Potency [9]: 8.91 µM (active)

O=c1c2ccccc2nc2n1CCc1c-2[nH]c2ccccc12
outcome (Papain (Carica papaya)): inactive

OCc1ccc(-c2ccc(-c3ccc(CO)s3)o2)s1
Potency [10]: inactive

Fc1cc(-c2cccc3ncc(-c4cnn(C5CCNCC5)c4)nc23)cc(F)c1CN1CCOCC1
Potency [10]: 39.8 µM (active)

COc1cc(C(=O)NS(=O)(=O)c2ccccc2C)ccc1Cc1cn(C)c2ccc(NC(=O)OC3CCCC3)cc12
Potency [11]: 25 µM (active) | outcome [12]: inactive | outcome [13]: inactive | Potency [14]: 49.4 µM (active)

CC(C)(C)NC(=O)[C@H]1CN(Cc2cccnc2)CCN1C[C@@H](O)C[C@@H](Cc1ccccc1)C(=O)N[C@H]1c2ccccc2C[C@H]1O
outcome [12]: inactive | outcome [13]: inactive | Potency [14]: 44.1 µM (active)
